Bioassay records deposited in PubChem BioAssay by National Center for Advancing Translational Sciences (NCATS).
In the library only some 2.4% were active in any assay of this set; here they are far more common.
D2 ag-1: agonists of human D2 dopamine receptor (beta-arrestin) | hit rate 0.084% among 360,000 | activation, % (no concentration beside the values) | DiscoveRx PathHunter D2 beta-arrestin, luminescence, 90 min; 100% = 57 uM dopamine signal; in the data active = activation above about 40%; inconclusive = between about 15% and that limit
Target sequence (P14416 whole entry, looked up): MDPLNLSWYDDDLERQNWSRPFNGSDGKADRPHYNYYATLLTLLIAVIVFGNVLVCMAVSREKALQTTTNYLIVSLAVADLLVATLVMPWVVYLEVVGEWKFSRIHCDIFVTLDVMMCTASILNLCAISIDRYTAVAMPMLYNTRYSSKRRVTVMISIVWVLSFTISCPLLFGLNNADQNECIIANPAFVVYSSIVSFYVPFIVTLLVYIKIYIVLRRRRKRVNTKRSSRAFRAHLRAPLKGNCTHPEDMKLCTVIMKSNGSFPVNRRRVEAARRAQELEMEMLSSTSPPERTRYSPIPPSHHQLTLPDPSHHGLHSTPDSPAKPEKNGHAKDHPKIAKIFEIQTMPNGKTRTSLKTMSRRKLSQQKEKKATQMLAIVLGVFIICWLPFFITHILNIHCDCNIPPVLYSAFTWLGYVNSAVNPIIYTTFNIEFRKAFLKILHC
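DiscoveRx PathHunter D2 beta-arrestin cells (2,100/well) attached overnight, then compound-stimulated 90 min at 37 C in HBSS/10 mM HEPES/0.1% Tween-20 buffer; beta-galactosidase complementation read by luminescence after 1 h at ambient temperature. Dopamine 57 uM final (EC100) as control.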
D2 ag-2: activates the human D2 dopamine receptor. HEK293 T-REx D2 cells, calcium flux agonist mode. activation, % at 2 µM. hit rate 0.53% among 340,000. AID 485358;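 active = activation over 3 SD above normal in the single-dose calcium agonist read, cut at about 30% in these data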; note: 0% is about no effect
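Agonism is scored from calcium flux in a force-coupled, inducible HEK293 cell line expressing D2, read kinetically for 180 s after compound addition against dopamine controls.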
D2 antag: antagonizes the human D2 dopamine receptor; HEK293 TREx D2 cells, calcium flux, dopamine EC80; inhibition, % at 10 µM; hit rate 2% among 340,000; in the data active = inhibition above about 30%; inactive = below that, where a call was filed; note: 0% is about no effect
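HEK293 T-REx D2 cells, tet-induced, calcium dye no-wash. Cpd pintool add, 180 s kinetic, then EC80 DA, 180 s kinetic. Ca flux read.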
D2 PAM-1: human D2 receptor positive allosteric modulation. DiscoveRx D2 beta-arrestin cells, luminescence, 90 min; 100% = 57 uM dopamine signal. hit rate 0.23% among 360,000. potentiation, % (no concentration beside the values); in the data active = potentiation above about 50%; inconclusive = mostly about 30% to 49%
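PathHunter beta-arrestin assay in DiscoveRx D2 cells. Compounds were added with an EC20 of dopamine (50 nM final) for 90 min at 37 deg C. Luminescence was read 1 h after detection reagent, with 57 uM dopamine as the EC100 control.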
D2 PAM-2: positive allosteric modulators of human D2 dopamine receptor; P14416; HEK293 T-REx D2, calcium flux, EC20 dopamine potentiation; potentiation, % at 10 µM; hit rate 0.34% among 340,000;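 active = potentiation over 3 SD above the plate norm, cut at about 30% in these data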; note: 0% is about no effect
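Potentiation of an EC20 dopamine calcium response measured kinetically over 180 s, after a preceding 180 s compound-only read flagging agonists. Cells: inducible Hek293 Trex D2 line, 4000/well, cultured overnight at 30 C before dye loading.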
The depositor's hits bear a star; u = inconclusive; x = not tested or not shown.

SMILES	D2 ag-1	D2 ag-2	D2 antag	D2 PAM-1	D2 PAM-2
CCn1nc(C)c(NC(=O)CCSc2nc(-c3ccco3)cc(C(F)(F)F)n2)c1C	-1	0	12	11	31*
FC(F)(F)c1ccc(N2CCN(Cc3ccc4c(c3)OCO4)CC2)nc1	-5	-1	-13	-37	-24
CS(=O)(=O)Nc1cccc(NC(=O)C2Cc3c(-c4cccc(F)c4)ccnc3O2)c1 (configuration not stated)	0	x	x	-10	x
Cc1nnc(NC(=O)NC(C)N2C(=O)C3C4C=CC(C4)C3C2=O)s1 (configuration not stated)	1	1	5	-2	-2
CN(C)C(CNC(=O)c1ccc(-c2ccccc2)cc1)c1ccccc1 (configuration not stated)	0	0	31*	-19	0
CC(=O)Nc1ccc(S(=O)(=O)N2CCN(Cc3ccccc3[N+](=O)[O-])CC2)cc1	2	1	-3	-4	38*
CS(=O)(=O)N1CCCC(C(=O)NCCCN2CCN(Cc3ccccc3)CC2)C1 (configuration not stated)	-2	-1	1	-18	2
Cc1cc(C)c(N2C(=O)CC(Sc3ccccc3N)C2=O)c(C)c1 (configuration not stated)	-13	x	x	-37	x
Cc1ccc(-c2nc3cc(N)ccc3o2)cc1Br	1	0	-8	-8	4
NC(=O)c1cccc2c3c([nH]c12)CCCC3	-3	0	-6	-17	-4
COc1ccc(OCC(=O)Nc2cccc(-c3nc4ccccc4s3)c2C)cc1	x	-2	x	x	9
CC1CCN(S(=O)(=O)c2ccc3c(c2)CCN3C(=O)CCC(=O)O)CC1	-1	0	10	-8	-5
Cc1c(C(=O)NCc2ccc(Cl)cc2)sc2nc3n(c(=O)c12)CCCCC3	x	0	x	x	-3
CC(NC(=O)Cn1cc2c(n1)CCCCC2)c1ccccc1 (configuration not stated)	-2	0	35*	0	1
CS(=O)(=O)c1ccc2nc(NC(=O)CN3CCN(Cc4ccccc4)CC3)sc2c1	-1	0	45*	-15	-3
O=C(c1nc2ncccn2n1)N1CCN(c2ccc(F)cc2)CC1	-3	1	10	-11	31*
Cc1cc(C)c2c(-n3cccc3)c(C(=O)NCc3cccc(F)c3)sc2n1	x	-2	x	x	10
COc1cc(N)c(Cl)cc1C(=O)N[C@@H]1CCN(CCCOc2ccc(F)cc2)C[C@@H]1OC	x	1	77*	x	-24
COc1ccccc1CNC(=O)Cn1ncn2c(cc3sccc32)c1=O	x	x	x	x	2
COc1ccc2ccccc2c1/C=N/NC(=O)c1ccccc1F	-7	3	-3	-13	3
Cc1[nH]c2ccccc2c1CCNS(=O)(=O)c1ccc(S(N)(=O)=O)cc1	-4	6	55*	-6	-16
COc1ccc(-n2c(O)c(/C=N/NS(=O)(=O)c3ccc(C)cc3)c3ccccc3c2=O)cc1OC	-4	20	15	-2	1
O=C(CSc1nc2c([nH]c3ccccc32)c(=O)n1-c1ccccc1F)Nc1cccc(C(F)(F)F)c1	x	x	x	x	-2
O=C(COc1cccc(F)c1)N1c2ccccc2Sc2ccccc21	u	0	-7	93*	0
COc1ccc(S(=O)(=O)N(C)C)cc1NC(=O)COC(=O)c1nc2nccc(C)n2n1	-2	-1	40*	-11	7
SMILES	D2 ag-1	D2 ag-2	D2 antag	D2 PAM-1	D2 PAM-2
Cc1ccc(Oc2nc(-c3ccccc3)ncc2S(=O)(=O)c2ccc(C)cc2)cc1	0	-1	40*	0	2
O=C(N/N=C/C=C\c1ccccc1[N+](=O)[O-])c1ccccn1	-4	-1	81*	-16	-21
COc1ccc(NC(=O)c2cnc(N3CCCCC3)c3ccccc23)cc1Cl	x	1	x	x	x
Cc1ccc(C2C(C(=O)c3cccs3)=C(O)C(=O)N2CCN2CCOCC2)o1 (configuration not stated)	-4	-2	11	-10	38*
CC1CCN(C(=O)CN2c3ccc(C(C)C)cc3-c3ccccc3S2(=O)=O)CC1	x	x	x	x	0
CCCNCC1C(Oc2ccc(Cl)cc2)C(=O)N1c1ccccc1C (configuration not stated)	-5	1	51*	-22	-23
Cc1cccc(/C(N)=N/OC(=O)c2cccs2)c1	u	x	x	112*	x
Cc1ccc(NC(=O)Cn2nnc(C(=O)NCCc3ccccc3)c2N)cc1	x	0	x	x	0
C/C(Cn1nnc([N+](=O)[O-])n1)=N\NC(=O)c1ccc(O)cc1O	u	6	13	59*	3
COc1ccc(OC)c(CN2CCCC(C(=O)c3ccccc3SC)C2)c1 (configuration not stated)	-4	0	51*	-20	-18
CCOC(=O)C1(CCOC)CCN(Cc2nc(C(C)C)cs2)CC1	1	-2	33*	-9	-3
Cc1ccccc1NC1=C(C(=O)c2ccccc2)N(C)S(=O)(=O)c2ccccc21	-2	1	3	-20	-9
Cc1ccc(C)c(N2CCN(C(=O)CCc3c(C)nn(-c4ccc(N5CCCC5)nn4)c3C)CC2)c1	x	1	x	x	-4
CCOc1cc(N2CCOCC2)c(OCC)cc1NC(=O)C1=COCCO1	-5	1	39*	-3	5
CCN1C(=O)CSc2ccc(C(=O)NCc3ccccc3OC)cc21	-1	0	-5	-4	34*
Cc1ccc(OCc2nnc(SCC(=O)N3c4ccccc4Sc4ccc(Cl)cc43)o2)cc1	15	2	-7	50*	-7
COCCSc1nnc(NC(=O)c2ccc([N+](=O)[O-])cc2)s1	-2	x	x	0	11
Cc1ccccc1N1C(=O)CC(Nc2ccc3c(c2)OCO3)C1=O (configuration not stated)	-6	-1	31*	-4	-2
COc1ccc(C(=O)NNC2=Nc3cccc4cccc2c34)cc1	0	2	63*	-27	-27
COc1cc(OC)cc(N2CCN(S(=O)(=O)c3ccc(-n4cnnn4)cc3)CC2)c1	-5	0	46*	-1	19
Cc1ccc(NC(=O)Nc2nnc(N(CC(C)C)CC(C)C)s2)cc1Cl	x	0	x	x	-12
CCCOc1ccc(C(=O)NCC(c2cccs2)N(C)C)cc1 (configuration not stated)	-2	-1	14	-1	-10
